About 3,200 (25%) of roughly 13,000 compounds showed an effect of 50% or more. The list shows a part of the results.
Each molecule was assayed on P. falciparum stage V gametocytes. Conditions: 48 h, 5 µM; inhibitor.
Design: BacTiter-Glo ATP luminescence viability of purified stage V gametocytes in 384-well plates, per cent inhibition versus DMSO

SMILES | % Inhibition [%]
CSc1ccc(NC(=O)Nc2cc(C)nc3ccccc23)cc1Br [TCMDC-139874] | -51.95
CCCCC(CC)C(=O)C(NC(=O)[C@H](CSC(c1ccccc1)(c1ccccc1)c1ccccc1)NC(=O)OC(C)(C)C)C(=O)OC (stereo partly drawn) [TCMDC-138083] | 0.3187
COc1ccc(Nc2nc(N)c3cc(OC)c(OC)cc3n2)cc1OC.Cl [TCMDC-131881] | -0.9625
CN(C)c1ccc(CN2CCC(NC(=O)c3ccc(-c4ccccc4F)s3)CC2)cc1 [TCMDC-134326] | -40.45
c1ccc2oc(-c3cc4ccncc4cc3OC3CCNCC3)cc2c1 [TCMDC-134160] | 92.38
CCc1cn2c3c(cc(C(=O)N[C@@H](Cc4cccc(Cl)c4)[C@H](O)CNC4CCOCC4)cc13)N(C)S(=O)(=O)CC2 [TCMDC-135650] | 67.17
CCCOc1ccc(-c2nonc2NC(=O)c2cccc(OC)c2)cc1OCCC [TCMDC-124765] | 56.26
COc1cc(/C=C/C(=O)NCC(CCNc2cc(=O)c3ccccc3[nH]2)NCc2cc(Br)cc(Br)c2)cc(OC)c1 (stereo not drawn) [TCMDC-140217] | -26.95
Cc1cc(NC(=O)Nc2cccc(Cl)c2Cl)c2ccccc2n1 [TCMDC-138971] | 10.53
COc1ccc(C(c2ccc(N(C)C)cc2)c2ccc(N(C)C)cc2)cc1 [TCMDC-125652] | 48.26
CC(=O)Nc1cccc(C(=O)Nc2cccc(-c3cccc(-c4nc5ccccc5[nH]4)c3)c2)c1 [TCMDC-132134] | -16.76
COc1ccc2ncc(F)c(CCN3CC[C@H](NC(=O)c4ccc5c(n4)NC(=O)CS5)[C@H](O)C3)c2n1 [TCMDC-135907] | -25.82
FC(F)(F)c1ccc2[nH]c(-c3ccc(-c4ccc(CNCc5cnn(-c6ccccc6)n5)cc4)s3)nc2c1.O=C(O)C(F)(F)F [TCMDC-132975] | -22.66
COc1ccccc1C1CCN(C2CCC(NC(=O)/C=C/c3cc(F)cc(F)c3)CC2)CC1 (stereo not drawn) [TCMDC-133492] | -91.94
CS(=O)(=O)CCNc1cc(N2CCc3ncnc(Nc4ccc(OCc5cccc(F)c5)c(Cl)c4)c3C2)ncn1 [TCMDC-135477] | 58.91
COc1ccc2nccc([C@@H](O)CN3CCC(NCCOc4ccc(F)cc4F)CC3)c2c1 [TCMDC-140645] | 94.72
CC(C)Nc1nc(NCCc2cnc[nH]2)nc(Nc2ccc(Oc3ccccc3)cc2)n1 [TCMDC-139746] | -7.765
COc1cccc(NC(=O)Nc2ccc(C)c(-c3ccc(C(=O)Nc4ccncc4)cc3)c2)c1 [TCMDC-133704] | -18.6
Nc1ccnc(N2CCC(CCOc3ccnc4cc(Cl)ccc34)CC2)c1 [TCMDC-141365] | -42.39
O=S(=O)(Nc1cccc(CCN2CCCCC2CCN2CCCC2)c1)c1ccc(Oc2ccccc2)cc1 (stereo not drawn) [TCMDC-134094] | 61.85
COc1c(CCNCCCCNCCc2cc(Cl)c3ccccc3c2OC)cc(Cl)c2ccccc12 [TCMDC-137869] | 105.2
CCOC(=O)c1[nH]c(-c2cc(Cl)nc(Cl)c2)nc1NC(=S)NCc1ccc(NS(C)(=O)=O)cc1 [TCMDC-138899] | -31.28
CCNc1cc(C(=O)N[C@@H](Cc2ccccc2)[C@H](O)CNCc2cc(OC)cc(OC)c2)cc(N2CCCC2=O)c1 [TCMDC-134572] | -8.682

SMILES | % Inhibition [%]
O=C(Nc1ccc2c(c1)CCC2)c1ccc(N2CCN(c3ccncc3)CC2)cc1 [TCMDC-135127] | 32.87
COc1cc2nc(N3CCC(CNC(=O)c4ccc(-c5ccc(C(F)(F)F)cc5)cc4)CC3)nc(N)c2cc1OC [TCMDC-138716] | 114.6
COc1cc(CNCCCCCCNCc2cc(OC)c3ccccc3c2OC)c(OC)c2ccccc12 [TCMDC-137502] | 106.1
Cc1ccc(/C=C/C(=O)NCCCCCN2CCCN(C(=O)Nc3ccc(Cl)c(Cl)c3)CC2)cc1 [TCMDC-136111] | -64.67
O=C(NC1CCC(CN2CCC(c3c[nH]c4ccccc34)CC2)CC1)c1cc(-c2cccc(Cl)c2)n(-c2ccc(Cl)cc2Cl)n1 (stereo not drawn) [TCMDC-140353] | -7.21
OC(CNCc1ccccc1Oc1ccccc1)c1cccc(C(F)(F)F)c1 (stereo not drawn) [TCMDC-140397] | 30.17
Cc1cc(NC(=O)Nc2ccc(C(C)(C)C)cc2)c2ccccc2n1 [TCMDC-139981] | 63.23
O=C(Nc1cccc(OC2CCN(Cc3ccccc3)CC2)c1)c1ccc(Cl)c(Cl)c1 [TCMDC-139542] | 5.419
CC1CN(c2cnn(Cc3cccc(NC(=O)Nc4ccc(F)cc4[N+](=O)[O-])c3)c(=O)c2Cl)CC(C)N1 (stereo not drawn) [TCMDC-141934] | 17.4
CCN(CC)S(=O)(=O)c1ccc(CCOCCCCCNCC(O)c2cc(Cl)c(N)c(Cl)c2)s1 (stereo not drawn) [TCMDC-132091] | 31.84
COc1cc(F)c2nccc([C@@H](O)CN3CCC(NC(=O)OCc4ccccc4)C(F)C3)c2c1 (stereo partly drawn) [TCMDC-141734] | -30.04
COc1cccc2cc(C(=O)N[C@@H](CC(C)C)C(=O)NC(/C=N/NC(=O)c3ccccc3)CCc3ccccc3)oc12 (stereo partly drawn) [TCMDC-135434] | -2.183
CC(C)CNCc1cccc(-c2cccc(CN(CCCN3CCN(C)CC3)C(=O)Nc3ccccc3)c2)c1 [TCMDC-140593] | 80.6
CCCCc1ccc2[nH]cc(C3=CCN(C)CC3)c2c1Br [TCMDC-138963] | 18.47
CC(C)c1ccc(NC(=O)c2cccc(CN3CCCN(Cc4cccc(C#N)c4)CC3)c2)cc1 [TCMDC-135975] | 18.13
O=C(CSc1n[nH]c(-c2ccccc2Br)n1)c1c[nH]c2ccccc12 [TCMDC-123710] | 82.49
CCOc1cc(/C=N/Nc2nc3ccccc3[nH]2)ccc1OCc1ccc([N+](=O)[O-])cc1 [TCMDC-124191] | -53.42
CC(CCc1ccccc1)NCC(O)c1cccc(C(F)(F)F)c1 (stereo not drawn) [TCMDC-131247] | 18.39
Cc1ccc2[nH]cc(/C=C/C(=O)NC3CCC(CCN4CCc5ccc(C#N)cc5CC4)CC3)c2c1 (stereo not drawn) [TCMDC-139682] | 84.8
COc1ccc(-c2ccc(S(=O)(=O)Nc3cc4c(cc3OC(C)C)CCN(C)CC4)cc2)cc1 [TCMDC-141487] | 10.97
COc1ccc(CCCc2nc(N)nc(N)c2-c2ccc(Cl)cc2)cc1 [TCMDC-137358] | -7.157
O=C(NCCN1CCCC1)c1cccc(-c2ccc(-c3nc4ccccc4[nH]3)s2)c1 [TCMDC-132319] | -6.335
COc1cc2c(cc1C=CC(=O)N1CCN(Cc3nc4sc(C)c(C)c4c(=O)[nH]3)CC1)OC(C)C2 (stereo not drawn) [TCMDC-132412] | -4.453

SMILES | % Inhibition [%]
O=C(Nc1cccc(CN2CCCN(Cc3ccc(O)cc3)CC2)c1)c1cccc(Cl)c1 [TCMDC-141817] | -7.519
CN1CCN(CC(=O)Nc2cccc(-c3cccc(-c4nc5ccccc5[nH]4)c3)c2)CC1 [TCMDC-136972] | 82.82
O=C(/C=C/c1ccc(Cl)c(Cl)c1)NCCCCCN1CCC(NC(=O)Nc2ccc(C(F)(F)F)cc2)CC1 [TCMDC-135723] | -19.76
CC(C)CN1CCC(N(C)c2cc(NC(=O)c3cccc(F)c3)ccn2)CC1 [TCMDC-135022] | -32.51
CCCCN(C(=O)c1ccccc1C)c1nnc(-c2ccccc2C)s1 [TCMDC-124385] | 52.67
COc1c(C2CCN(CCCCNC(=O)C=Cc3cc4cc(Cl)ccc4o3)CC2)ccc2c1CCCC2 [TCMDC-135062] | -50.69
CCn1cc2c3c(cc(C(=O)N[C@@H](Cc4ccccc4)[C@H](O)CNC4CCOCC4)cc31)N(C)S(=O)(=O)CC2 [TCMDC-135785] | -5.565
COc1cccc(CN2CCCN(Cc3cccc(NC(=O)c4ccc(Cl)c(Cl)c4)c3)CC2)c1 [TCMDC-141830] | 58.26
Cc1sc(N2CCCCC2)nc1C(=O)Nc1ccc(F)cc1C(F)(F)F [TCMDC-134301] | -22.08
COc1ccc(NC(=O)[C@H](CC(C)C)Nc2cc(C)nc(NCCOc3ccccc3)n2)cc1 [TCMDC-134760] | 36.25
COc1ccc(C2C(C(=O)Nc3ccccc3)=C(C)Nc3c(C(=O)Nc4ccccc4)cnn32)cc1 (stereo not drawn) [TCMDC-125284] | -13.81
c1ccc(-c2cc(NCCCn3ccnc3)nc(-c3cccnc3)n2)cc1 [TCMDC-125422] | 8.996
CN1CCCN(Cc2cccc(-c3cccc(NC(=O)c4ccc(Cl)cc4)c3)c2)CC1 [TCMDC-132653] | 14.2
CC(=O)N1N=C(c2[nH]c3ccc(Br)cc3c2C)OC1c1ccccc1 (stereo not drawn) [TCMDC-124752] | 9.307
Oc1ccc(-c2cncc(NCc3ccc(F)c(F)c3)c2)cc1 [TCMDC-136668] | 23.22
CCCCc1ccc(-c2nc(NC(=O)Nc3nc(-c4ccccc4)[nH]c3C(=O)OCC)c(C(=O)OCC)[nH]2)cc1 [TCMDC-138897] | -17.92
CC(C)NCc1cccc(-c2ccc(NC(=O)c3ccc(C#N)cc3)cc2)c1 [TCMDC-132669] | -2.892
O=C(Nc1cc(C(F)(F)F)cc(C(F)(F)F)c1)NC(CCCN1CCC2(CC1)OCc1ccccc12)c1ccc(Cl)c(Cl)c1 (stereo not drawn) [TCMDC-141899] | -60.02
COc1ccc(Cc2c(Cl)nc3nc(N)nc(N)c3c2C)cc1 [TCMDC-138055] | 17.08
Cc1cc2c(cc1C(F)(F)F)N(C(=O)Nc1cc(OCCN(C)C)cc(C(F)(F)F)c1)CC2 [TCMDC-139873] | 27.41
Cc1ccc(NC(=O)NC2CCN(c3ccnc4cc(Cl)ccc34)CC2)cc1 [TCMDC-133571] | -34.41
O=c1cc(NCCCNCc2cccc(SC(F)(F)F)c2)[nH]c2ccccc12 [TCMDC-139420] | -38.07
COc1cc(NC(=O)CCCCCCCN2CCN(C)CC2)c2ncccc2c1 [TCMDC-138214] | -6.593

Source: paper PMC4552634, “A New Set of Chemical Starting Points with Plasmodium falciparum Transmission-Blocking Potential for Antimalarial Drug Discovery” (PLoS ONE, 2015)
